In PubChem BioAssay (NCI):
About 83,000 compounds went through this panel and 20% of them were active in at least one assay; those are over-represented in the sample as a whole.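 Method: cells in 96-well plates; compound added at one concentration; 48 h incubation; percent growth measured; values under 10 scored active.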 Values without a mark were called inactive. Active and inactive are the calls of the source.

system: COLO 205 colon; assay: NCI-60 one-dose screen, 48 h (100 = growth as untreated, 0 = no growth, -100 = all killed); details: 10 µM unless noted

| Structure (SMILES) | growth |
| --- | --- |
| CCCCCSB(SCCCCC)c1ccccc1 | 106% |
| c1ccc(CNc2ccc3nc(CCC4CCCCC4)[nH]c3c2)cc1 | 1.16% (active) |
| S=c1ssnc1-c1cccs1 | 115% |
| O=C(/C=C/c1ccc(Br)cc1)c1ccc(-n2cc(CN3CCN(c4cc5c(cc4F)c(=O)c(C(=O)O)cn5C4CC4)CC3)nn2)cc1 | 107% |
| COc1ccc(Cc2cnc(NC(=O)c3sc4ccccc4c3Cl)s2)cc1 | 10.2% |
| N#C/C(=C\c1ccc(Cl)cc1Cl)C(=O)Nc1ncc(Cc2ccc(Cl)c(Cl)c2)s1 | 112% |
| N#Cc1c(-c2cccc([N+](=O)[O-])c2)cc(-c2ccc(Nc3nc(Nc4ccc(F)cc4)nc(Nc4ccc(F)cc4)n3)cc2)nc1N | 117% |
| O=C(CCCCCCN1CC(=O)N2[C@@H](c3ccc(Cl)cc3)c3[nH]c4ccccc4c3C[C@H]2C1=O)NO | 75.3% |
| CCCCCCCCn1ccc2cc(NC(=O)Cn3cc(CN4CCC(C)CC4)nn3)ccc21 | -74.4% (active) |
| CCCC(O)Cn1ncc(C(=O)OCC)c1NC(=O)NCc1cccc(F)c1 (stereo unspecified) | 111% |
| COc1cc2c3c(c1O)-c1ccccc1[C@@H]1OC(=O)N(CC2)[C@H]31 | 107% |
| C/C(=C(/c1ccc(Cl)cc1)c1ccc(OCCCN(C)C)cc1)c1ccc(Cl)cc1 | 48.9% |
| Cc1cc(C(=O)Nc2cc(Nc3ncccc3-c3ncnc4nc[nH]c34)ccc2F)cc(C(F)(F)F)c1 | 13.4% |
| CCOC(=O)NN1CC(O)=C(c2nc(-c3ccc(Br)cc3)cs2)C1=N | 112% |
| O=C1C(Cl)=C(NCCN2CCOCC2)C(=O)c2ncccc21 | -75.2% (active) |
| O=C(Nc1ccc(F)cc1)Nc1ccccc1CNc1nc(Nc2ccc(OCCN3CCCC3)cc2)ncc1Cl | 0.109% (active) |
| C[C@H]1[C@H](C)CC[C@]2(C(=O)O)CC[C@]3(C)C(=CC[C@@H]4[C@@]5(C)C[C@@H](Cc6cn([C@@H]7O[C@H](CO)[C@@H](O)[C@H](O)[C@H]7O)nn6)[C@H](O)C(C)(C)[C@@H]5CC[C@]43C)[C@H]12 | 105% |
| COC(=O)c1ccc2c(c1)c1c(C)c3ccncc3c(C)c1n2C | 2.15% (active) |

| Structure (SMILES) | growth |
| --- | --- |
| COc1cc(C(=O)c2c(-c3ccccc3)oc3c(OC)cccc23)cc(OC)c1O | 7.65% (active) |
| C=C1C(=O)O[C@H]2[C@H]1CC/C(CNC(=O)c1cc3ccccc3[nH]1)=C\CC[C@@]1(C)O[C@@H]21 | -83.3% (active) |
| O=P(O)(O)OCC1OC(n2cnc3c(NCc4ccccc4)ncnc32)C(O)C1O (stereo unspecified) | 11.2% |
| CCN(CC)CCCNCc1cc(-c2ccccc2)nc2cc(Cl)ccc12 | 51.2% |
| COc1cc2nc(Nc3cccc(F)c3)nc(Nc3cc(C)[nH]n3)c2cc1OC | -60.9% [20 µM] (active) |
| CCC/C(=N\NC(N)=O)C(OC)OC | 110% |
| O=C1c2cc3c(cc2-c2c1c1ccc(Cl)cc1c(=O)n2C[C@H](O)CO)OCO3 | -28.1% (active) |
| CCSC1=CC(=O)c2ccccc2C1=O | 96.9% |
| COc1cc(-c2nc3occn3c2-c2ccnc(NCCCNS(=O)(=O)c3ccccc3)n2)ccc1F | 28.8% |
| COC1=CC(c2ccc[nH]2)=N/C1=C\c1[nH]c(C)c(CC(=O)OCc2ccccc2)c1C | -4.75% (active) |
| O=C(CSc1nnc2sc(Nc3cccc(Cl)c3)nn12)c1ccc(F)cc1 | 92.6% |
| COc1ccc(C2=Nc3c(N)ncnc3NC(c3cccc(Nc4ccnc5cc(C(F)(F)F)ccc45)c3)C2)cc1 (stereo unspecified) | 62.4% |
| Nc1c(C(=O)Nc2cccc3ncccc23)sc2nc3c(cc12)C(=O)CCC3 | 45.9% |
| C#CCn1cnc2c(Nc3cccc(NC(=O)CCl)c3)ncnc21 | 18.6% |
| COc1cc2oc(-c3cccc(NC(=O)c4ccc5c(c4)OCO5)c3)cc(=O)c2c(OC)c1OC | 68.1% |
| CCOC(=O)CSc1nc2sc3c(c2c(=O)n1-c1ccc([N+](=O)[O-])cc1)CCCCC3 | 82.8% |
| Cn1cc(-c2nn3cc(-c4ccccc4)nc3s2)c2ccccc21 | 73.7% |
| C=C1C(=O)O[C@H]2[C@H]1CC/C(COC(=O)NCCCCCCCCNC(=O)OC/C1=C/CC[C@@]3(C)O[C@H]3[C@H]3OC(=O)C(=C)[C@@H]3CC1)=C\CC[C@@]1(C)O[C@@H]21 | -64.9% (active) |
